Source: PubChem
hcGAS lum: human cGAS inhibition. recombinant h-cGAS, ATP depletion, Kinase-Glo luminescence. inhibition, % at 12.5 µM. Q8N884. AID 1259398. 290,000 tested, 0.081% active
Target sequence (Q8N884 whole entry, looked up): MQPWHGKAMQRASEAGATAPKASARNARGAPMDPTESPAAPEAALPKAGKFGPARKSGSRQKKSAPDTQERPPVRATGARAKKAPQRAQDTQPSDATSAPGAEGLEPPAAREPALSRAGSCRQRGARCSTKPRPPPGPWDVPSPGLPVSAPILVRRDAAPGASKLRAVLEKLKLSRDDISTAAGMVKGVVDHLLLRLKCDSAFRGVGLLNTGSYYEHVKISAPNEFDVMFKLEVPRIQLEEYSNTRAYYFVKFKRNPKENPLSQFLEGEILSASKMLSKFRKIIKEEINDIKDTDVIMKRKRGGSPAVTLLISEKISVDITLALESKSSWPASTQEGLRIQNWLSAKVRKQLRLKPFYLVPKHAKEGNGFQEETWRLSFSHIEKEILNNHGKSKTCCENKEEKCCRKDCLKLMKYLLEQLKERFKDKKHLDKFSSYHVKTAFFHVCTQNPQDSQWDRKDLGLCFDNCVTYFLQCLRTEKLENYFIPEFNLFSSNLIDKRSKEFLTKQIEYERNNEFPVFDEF
NPYLR7 ag: mosquito NPYLR7 agonism | HEK293T NPYLR7/Galpha15, GCaMP6s calcium fluorescence | activation, % at 10 µM | 270,000 tested, 0.15% active | AID 1259423; in the data active means activation above about 40%
mcGAS lum: inhibitors of mouse cGAS; recombinant cGAS, Kinase-Glo ATP depletion luminescence; Q8C6L5; inhibition, % at 12.5 µM; 160,000 tested, 0.15% active; AID 1259399
A number is an active result; . = inactive; / = no result shown. Hits are enriched below; roughly 0.3% of the tested compounds scored in any of these assays. Unless noted, no stated cut-off is given here; in the data, active means inhibition above about 40%; inactive means the rest.

SMILES	hcGAS lum	NPYLR7 ag	mcGAS lum
CC(C)NC(=O)CCN(CC1CCCO1)C(=O)c1cc(-c2cccc(Cl)c2)on1 (configuration not stated)	.	/	.
N#Cc1c(-c2ccccc2)cc(=O)n2c1[nH]c1ccccc12	.	.	/
Clc1ccc2c(N3CCCNCC3)ccnc2c1	.	.	.
COc1cc(OC)c(OC)cc1/C=C1/SC(=S)N(CC(=O)O)C1=O	.	59	.
N#Cc1c(N)nc(SCC(=O)c2ccccc2)c(C#N)c1-c1ccc(O)cc1	.	.	.
Cc1ccc2c(=O)c(C(=O)N3CCCC3)cn(CC(=O)Nc3ccc(F)cc3)c2n1	.	.	.
Nc1ccc(-c2nc3cc(N)cc(Cl)c3o2)cc1	.	118.3	.
CS(=O)(=O)CC(=O)N(Cc1ccccc1)CC1CCC1	.	.	/
NS(=O)(=O)c1ccc(CCN2C(=O)c3cccc4cccc(c34)C2=O)cc1	.	.	.
CCC(C)NC(=O)C(NC(=O)c1ccccc1Cl)C1CCN(C(=O)c2cccs2)CC1 (configuration not stated)	.	.	.
O=C1NN=C(c2ccccc2)C/C1=N/Nc1ncnc2ccccc12	.	.	.
Nc1nc(-c2cc(I)c(O)c(I)c2)cs1	66	.	102
CC(C)N(CC(=O)N(CCc1c[nH]c2ccccc12)Cc1ccc(Cl)c(Cl)c1)Cc1cc(F)ccc1F	.	.	.
COc1ccc(OC)c(-c2ccc(=O)n(CCNC(=O)Nc3cccc(F)c3)n2)c1	.	.	.
COC(=O)/C(C#N)=C/c1c(OC)[nH]c2ccccc12	.	.	/
c1cc(-c2ccc(NC3CC3)nn2)c2cc[nH]c2c1	.	.	.
O=C(NCC1Cc2cccc(F)c2O1)c1ccc(F)cc1 (configuration not stated)	.	.	.
CN1CCN(c2cc(Cl)nc(SCc3ccc(C(=O)NCCN4CCCC4)cc3)n2)CC1	68.8	.	.
CCOc1ncccc1C(=O)N1CCOC(COCc2ccccc2F)C1 (configuration not stated)	.	.	.
CCCc1nn2c(N)c(C=C3C=CC(=O)C=C3)c(=O)nc2s1	.	.	/
CC(=O)N1CCc2c(sc(NC(=O)c3ccccc3)c2-c2nc3ccccc3s2)C1	.	.	/
O=C(O)c1ccc(Cl)s1	.	.	/
O=C(C1=C(O)c2ccccc2S(=O)(=O)N1)c1ccc(Cl)s1	41	.	/
COCCN(CCOC)C(=O)Cn1cnc2ccc(Br)cc2c1=O	.	.	.
CC(=O)N1CCc2c(sc(NC(=O)Cc3ccccc3)c2-c2nc3ccccc3s2)C1	.	.	/
SMILES	hcGAS lum	NPYLR7 ag	mcGAS lum
COc1ccc(CCNC(=O)c2ccccc2N2CCC(NC(=O)c3ccco3)CC2)cc1OC	.	.	78.0
Cn1c(/C(C#N)=C/c2ccc(N3CCOCC3)o2)nc2ccccc21	.	125.8	/
CCC(C)NC(=O)c1cc(NC(=O)Nc2cccc(Br)c2)ccc1N1CCN(c2ccccc2OC)CC1 (configuration not stated)	.	.	.
Brc1c(Br)c(Br)c2n[nH]nc2c1Br	41	.	84
CC(=O)Oc1c(/C=C(\C#N)C(N)=O)[nH]c2ccccc12	.	51	/
O=C(NCCc1nc(C(F)(F)F)cs1)N1CCCCCC1	.	.	/
O=C(CSc1ncnc2c1nnn2Cc1ccccc1)NCc1ccccc1Cl	.	.	.
O=C1c2ccccc2C(=O)C1c1ccnc2ccccc12	.	102.6	.
C[C@@H]1[C@H]2C[C@@H](C[C@H]1NC(=O)C1CC=CCC1C(=O)N1CCN(c3ccccn3)CC1)C2(C)C (some centres not stated)	.	.	/
N=C1/C(=C/c2cccs2)C(=O)N=C2SC(c3ccccc3)=NN12	56	.	/
O=C(/C=C/c1ccc(O)cc1)c1ccc(O)cc1O	.	.	.
Cc1nc(N)c(C#N)c(-c2cccs2)c1C	.	.	/
N#C/C(=C\c1ccc(N2CCCCC2)s1)c1cccc(Cl)c1	.	.	/
O=C(O)c1cccnc1S(=O)(=O)C(F)(F)F	.	.	/
O=c1c(C=NC2CC2)c(-c2ccccc2)[nH]n1-c1nc2ccccc2s1	60	.	.
N#Cc1c(N)oc(-c2ccccc2)c1-c1ccccc1	50	.	.
O=C1OC(CC(=O)N2CCN(c3ncccn3)CC2)c2ccccc21 (configuration not stated)	.	.	.
N#CC(C(=O)COc1cc(F)ccc1F)c1nc2ccccc2s1 (configuration not stated)	.	.	/
Cc1cc(C)n2c(Nc3c(C)cccc3C)c(-c3ccccc3Cl)nc2n1	.	.	.
Cc1nc2ccc(F)cc2n1C1CCN(C(=O)c2cccc(C#N)c2)CC1	.	/	.
CC(C)(O)C1CCCN1Cc1ccccc1 (configuration not stated)	.	.	/
C(=Cc1ccccc1)C=NNc1ncnc2ccccc12	.	161	/
COC1=C(OC)C(=O)c2ccccc2C1=O	.	.	.
COCCNC(=O)c1cn(C)c2c(=O)n(-c3ccccc3)c(=O)[nH]c12	.	.	/
O=C(NCCNc1nc(-c2cccc(Br)c2)nc2ccccc12)Nc1ccc(Cl)cc1Cl	.	/	.
SMILES	hcGAS lum	NPYLR7 ag	mcGAS lum
CC(=O)C1=C(O)C=C2Oc3c(C(C)=O)c(O)c(C)c(O)c3C2(C)C1=O (configuration not stated)	78	.	86
COc1ccc(-c2nc(N3CCN(C(=O)Cc4ccc(F)cc4)CC3)c3ccccc3n2)cc1	.	.	.
Cc1noc(C)c1S(=O)(=O)Oc1ccccc1C(N)=O	.	.	/
COc1ccc(/C=C/C(=O)c2ccc(O)cc2O)cc1	.	.	/
CC1C(=O)N(c2cccc(F)c2)CCN1C(=O)C1CCCC1 (configuration not stated)	.	.	.
N#C/C(=C/c1ccc(N2CCCCCC2)o1)c1ccc(F)cc1	.	88	/
O=[N+]([O-])c1cc(S(=O)(=O)Nc2cc(Cl)ccc2F)ccc1F	.	40	/
COCC(=O)Nc1cc(C(=O)N(C)CCc2cnn(C)c2)cc2nc(-c3ccccc3)n(C)c12	.	.	.
O=C(CNCc1ccccc1)N1CC(=O)N(c2cccc(Cl)c2)C1	.	45.8	.
CCOc1cc(C)c(Cl)cc1S(=O)(=O)N1CCNC(C(=O)O)C1 (configuration not stated)	.	.	/
COc1ccc(CN2C3CCC2CC(NC(=O)C24CC[C@@](C)(C(=O)O2)C4(C)C)C3)c(OC)c1 (some centres not stated)	.	.	76
CCCSc1nc2c(c(=O)[nH]1)C(c1sccc1C)C(C(=O)OCC)C(C)=N2 (configuration not stated)	.	.	.
Oc1cc2c(cc1O)C1c3ccc(O)c(O)c3OCC1(O)C2 (configuration not stated)	.	.	49.7
CS(=O)(=O)c1ccc(-c2cccc3c2OC(CNC(=O)c2cc[n+]([O-])cc2)C3)cc1 (configuration not stated)	.	76	.
